Test [1] can be described thus: qHTS assay to identify small molecule agonists of the estrogen related receptor signaling pathway with the pleiotropic PPARgamma coactivator (PGC) (AID 1224823). In short, it runs like this: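 Compounds dissolved in DMSO are added by pin tool to PGC/ERR cells that have settled for 6 h, and incubation continues 18 h at 37 C. Reporter output is measured as One-Glo luminescence.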
(In general: qHTS replaces the single test concentration by a dilution series.)

Test [2] in a line: qHTS assay to identify small molecule antagonists of the estrogen related receptor (ERR) signaling pathway from Tox21 library - cell viability counter screen (AID 1224834). Note: nearly all actives have a fitted effect of over 30% in size. In short, it runs like this: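 CellTiter-Fluor fluorescence, read after 30 min at 37 C, measures viability of ERR cells. Cells plated at 2,000/well and incubated 6 h before pin-tool compound addition, then exposed 17.5 hours at 37 C.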

The target of test [3] is Luciferin 4-monooxygenase (Photinus pyralis) (UniProt P08659). Description: qHTS assay to identify small molecule inhibitors of firefly luciferase (AID 1224835). Note: nearly all actives have a fitted effect of over 25% in size. Note: potency is the fitted concentration of half-maximal effect. The method in brief: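 Quantitative HTS format; KM concentrations of both substrates. Purified P. pyralis FLuc activity quantified from luminescence images.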
Sequence of Luciferin 4-monooxygenase (Photinus pyralis) (P08659 whole entry, looked up): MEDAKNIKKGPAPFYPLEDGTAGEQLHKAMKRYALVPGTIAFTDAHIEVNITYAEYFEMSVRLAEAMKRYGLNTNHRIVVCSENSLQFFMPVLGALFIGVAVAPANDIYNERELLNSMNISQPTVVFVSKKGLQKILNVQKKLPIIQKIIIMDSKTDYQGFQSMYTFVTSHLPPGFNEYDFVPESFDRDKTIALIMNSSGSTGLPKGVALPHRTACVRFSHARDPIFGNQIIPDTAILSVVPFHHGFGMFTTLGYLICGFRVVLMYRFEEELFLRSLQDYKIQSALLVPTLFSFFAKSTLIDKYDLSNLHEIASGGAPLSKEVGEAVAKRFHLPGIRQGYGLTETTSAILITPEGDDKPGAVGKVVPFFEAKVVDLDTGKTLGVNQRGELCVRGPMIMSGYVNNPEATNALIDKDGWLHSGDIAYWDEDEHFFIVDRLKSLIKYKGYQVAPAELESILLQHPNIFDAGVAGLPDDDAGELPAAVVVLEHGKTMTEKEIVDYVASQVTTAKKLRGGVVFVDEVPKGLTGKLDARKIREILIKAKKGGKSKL
Test [4] can be described thus: qHTS assay to identify small molecule agonists of the constitutive androstane receptor (CAR) signaling pathway - cell viability counter screen (AID 1224836). Note: series mostly up to about 92 µM; nearly all actives have a fitted effect of over 45% in size. The method in brief:
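HepG2-CYP2B6-hCAR, 2500 cells/well, 4 h pre-incubation; cpd 15 conc + PK11195 0.75 uM final; 23 h, 37 C/5% CO2; CellTiter-Fluor, fluorescence.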

Test [5] in a line: qHTS assay to identify small molecule antagonists of the constitutive androstane receptor (CAR) signaling pathway - cell viability counter screen (AID 1224837). Note: series mostly up to about 92 µM; nearly all actives have a fitted effect of over 45% in size. In short, it runs like this: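 Cytotoxicity counter-screen: CellTiter-Fluor fluorescence after 23 h compound exposure (15-point qHTS) in double-stable HepG2-CYP2B6-hCAR cells, with 50 nM CITCO added.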
Test [6] in a line: qHTS assay to identify small molecule antagonists of the estrogen related receptor signaling pathway with the pleiotropic PPARgamma coactivator (PGC) from Tox21 10K library - cell viability counter screen (AID 1224840; active = well fitted cell-killing curve with a large enough effect in the repeat runs, not every such curve was filed as active; note: nearly all actives have a fitted effect of over 40% in size). The method in brief: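 Counter-screen for cytotoxicity: after 17.5 h compound exposure at 37 C, CellTiter-Fluor reagent added to PGC/ERR cells for 30 min and fluorescence read. Cells were seeded at 2,000 per well 6 h before dosing.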

Test [7] in a line: qHTS assay to identify small molecule antagonists of the estrogen related receptor signaling pathway with the pleiotropic PPARgamma coactivator (PGC) from Tox21 10K library (AID 1224841; call rule not given here; note: series mostly up to about 92 µM; actives are mostly falling curves and most rising ones were filed inactive; nearly all actives have a fitted effect of over 50% in size). The method in brief: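 Luminescence (One-Glo, 30 min at room temperature) after 18 h compound treatment at 37 C of PGC/ERR reporter cells plated at 2,000 cells/well and settled 6 h beforehand.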

Test [8] is described as follows: qHTS assay to identify small molecule agonists of the estrogen related receptor signaling pathway with the pleiotropic PPARgamma coactivator (PGC) from Tox21 10K library (AID 1224842). Note: nearly all actives have a fitted effect of over 15% in size. In short, it runs like this:
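PGC/ERR reporter cells (NTP line) were seeded 2,000 per well, rested 6 h at 37 C/5% CO2, then pin-dosed with compounds in DMSO for 18 h at 37 C; luciferase read by One-Glo luminescence after 30 min at room temperature.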

For test [9], the target named is Nuclear receptor subfamily 1 group I member 3 (Homo sapiens) (UniProt Q14994). Description: qHTS assay to identify small molecule antagonists of the constitutive androstane receptor (CAR) signaling pathway (AID 1224838).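 Note: HepG2 cells stably expressing hCAR with CYP2B6 luciferase reporter stimulated by CITCO; nearly all actives have a fitted effect of over 40% in size.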 The method in brief: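 Antagonism measured as luciferase signal (ONE-Glo, 30 min, room temperature) in CAR-stimulated cells: HepG2-CYP2B6-hCAR double-stable line exposed 24 hr at 37 C to compound in a 15-point series plus 50 nM CITCO.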
Sequence of Nuclear receptor subfamily 1 group I member 3 (Homo sapiens) (Q14994 whole entry, looked up): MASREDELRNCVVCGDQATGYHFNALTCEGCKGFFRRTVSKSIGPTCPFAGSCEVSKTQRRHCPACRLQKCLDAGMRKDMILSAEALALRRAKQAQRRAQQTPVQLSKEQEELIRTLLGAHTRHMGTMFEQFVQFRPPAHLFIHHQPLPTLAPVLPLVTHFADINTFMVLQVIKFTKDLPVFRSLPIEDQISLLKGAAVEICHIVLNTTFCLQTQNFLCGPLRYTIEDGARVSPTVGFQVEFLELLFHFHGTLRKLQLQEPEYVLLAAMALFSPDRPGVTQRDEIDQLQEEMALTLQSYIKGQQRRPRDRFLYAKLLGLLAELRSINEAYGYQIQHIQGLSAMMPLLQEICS

For test [10] the target is unchanged. The test can be described thus: qHTS assay to identify small molecule agonists of the constitutive androstane receptor (CAR) signaling pathway (AID 1224839).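 Note: HepG2 cells stably carrying human CAR and a CYP2B6 luciferase reporter; series mostly up to about 92 µM; nearly all actives have a fitted effect of over 15% in size.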 The method in brief:
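HepG2-CYP2B6-hCAR cells, 2500/well, 4 h pre-incubation; compounds 15 conc.; PK11195 0.75 uM final; 24 h, 37 C/5% CO2; ONE-Glo luciferase read.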

Results filed as inconclusive are left out. A number with no mark means an inactive call. Calls of active or inactive are those of the source. Unless noted, calls come from the whole dose curve; as a rule, active = well fitted curve in the direction sought with a large enough effect in the repeat runs; inconclusive = weak or mixed curves; inactive = no such curve, though single readings can be large; an effect the other way counts as inactive or inconclusive.

The values below come from PubChem BioAssay (Tox21).

As for `CC(=O)CCCCn1c(=O)c2c(ncn2C)n(C)c1=O`, the result in [1], in test [6] and in test [8] was inactive. In addition, the Potency entry in test [2], in test [3], in test [4], in test [5] and in test [7] was “inactive” throughout.

For the compound `O=C(NCCN1CCOCC1)c1ccc(Cl)cc1`, the compound was classed as inactive in test [1], in test [9], in test [6] and in [8]. Further, the Potency entry in test [2], in test [3], in [4], in [5], in [10] and in test [7] was “inactive” throughout.

On to `CC1(C)S[C@@H]2[C@H](N=CN3CCCCCC3)C(=O)N2[C@H]1C(=O)O`, for which the Potency result in test [2], in test [3], in test [4] and in [5] was “inactive” throughout. For the same compound, the compound was called inactive in test [9].

`FC(F)(F)c1ccccc1-n1ccnc1`: the Potency result in test [2], in test [3], in [4], in test [5] and in test [10] was “inactive” each time. Further, the compound was called inactive in test [9] and in test [6].

Regarding `O=S(=O)(O)c1ccc2cc(O)c(S(=O)(=O)O)cc2c1`, the Potency result in [2], in test [3], in [4], in [5] and in test [10] was “inactive” each time. Moreover, the compound was called inactive in [9] and in test [6].

As for `C=COCCOCCOCCOC=C`, the Potency result in test [2], in test [3], in test [4] and in test [5] was “inactive” each time. Besides, the compound was classed as inactive in test [9].

Turning to `Brc1ccc(-c2ccccc2)cc1`, the Potency entry in test [2], in test [4], in [5] and in test [10] was “inactive” each time. In addition, in test [3], the Potency was 35.5 µM (active). The result in test [9] and in test [6] was inactive.

For `CC(C)CCCC(C)(C)O`, the Potency entry in test [2], in test [3], in [4], in test [5] and in test [10] was “inactive” in each case. Besides, the call in test [9] and in [6] was inactive.

Regarding `Cc1cccc(C)c1NC(=O)c1ccccc1C(=O)O`, the Potency entry in test [2], in [3], in test [4], in [5], in [10] and in [7] was “inactive” in each case. The call in test [9], in [6] and in test [8] was inactive.

For the compound `CCCCN`, the Potency result in test [2], in test [3], in test [4], in test [5], in test [10] and in test [7] was “inactive” throughout. The outcome in test [9], in test [6] and in test [8] was inactive.

With `CCCCCCCCSCC`, the Potency entry in test [2], in test [3], in test [4], in [5], in test [10] and in [7] was “inactive” throughout. The result in test [9], in test [6] and in test [8] was inactive.

For `CCOC(=O)/C=C/c1ccccc1`, the Potency result in [2], in test [4], in [5] and in [10] was “inactive” in each case. Further, the Potency in test [3] is 35.6 µM (active). The compound was called inactive in test [9] and in test [6].

For the compound `On1nnc2ccccc21`, the Potency entry in [2], in test [3], in test [4], in [5], in test [10] and in test [7] was “inactive” in each case. Also, the call in test [9], in [6] and in test [8] was inactive.

Turning to `C[C@@H](Oc1ccc(CNC(=O)c2cccnc2Oc2ccc3c(c2)OCO3)c(F)c1)C(=O)O`, the Potency result in [2], in test [3], in test [4], in [5], in test [10] and in [7] was “inactive” in each case. In addition, the compound was called inactive in [9], in test [6] and in test [8].

In the case of `CC(C)C[C@H](NC(=O)CNC(=O)[C@H](Cc1ccc(O)cc1)NC(=O)[C@H](CO)NC(=O)[C@H](Cc1c[nH]c2ccccc12)NC(=O)[C@H](Cc1cnc[nH]1)NC(=O)[C@@H]1CCC(=O)N1)C(=O)N[C@@H](CCCN=C(N)N)C(=O)N1CCC[C@H]1C(=O)NCC(N)=O` (stereo in doubt), the Potency result in test [2], in test [3], in test [4], in [5] and in test [10] was “inactive” throughout. The call in test [9] and in test [6] was inactive.

On to `CC(=C(CCOC(=O)C(C)C)SSC(CCOC(=O)C(C)C)=C(C)N(C=O)Cc1cnc(C)nc1N)N(C=O)Cc1cnc(C)nc1N`, for which the Potency entry in test [2], in [3], in [4], in test [5], in test [10] and in test [7] was “inactive” in each case. Further, the compound was called inactive in test [9], in [6] and in test [8].

For `COc1ccc(Br)c(C)c1`, the Potency entry in test [2], in test [3], in test [4], in [5], in [10] and in [7] was “inactive” each time. For the same compound, the result in test [9], in test [6] and in test [8] was inactive.

Consider `O=C(OCC(COC(=O)c1cccnc1)(COC(=O)c1cccnc1)COC(=O)c1cccnc1)c1cccnc1`, for which the Potency entry in [2], in test [3], in test [4], in test [5] and in [10] was “inactive” in each case. Moreover, the compound was called inactive in test [9] and in [6].

For `CC1=CCC(C(C)C)=CC1`, the Potency result in test [2], in test [3], in test [4], in test [5] and in test [10] was “inactive” in each case. Further, the result in [9] and in test [6] was inactive.

Regarding `CCC(C)NC(N)=O` (configuration not stated), the Potency entry in test [2], in test [3], in [4], in [5] and in test [10] was “inactive” each time. Besides, the compound was called inactive in [9] and in [6].

With `COc1nccnc1NS(=O)(=O)c1ccc(N)cc1`, the Potency result in test [2], in [3], in test [4], in [5], in test [10] and in test [7] was “inactive” throughout. For the same compound, the result in [9], in [6] and in test [8] was inactive.

As to `Cc1ccc2c(c1)OCC(=O)CO2`, the Potency result in test [2], in test [3], in [4], in test [5], in test [10] and in test [7] was “inactive” throughout. Further, the result in test [9] and in test [6] was inactive.

Take `COc1cc(C(=S)N2CCOCC2)cc(OC)c1OC`: the Potency entry in [2], in [3], in [4], in test [5], in test [10] and in test [7] was “inactive” in each case. The compound was called inactive in test [9], in test [6] and in test [8].

Turning to `COc1cc2c(cc1OC)[C@@H]1CC(=O)[C@@H](CC(C)C)CN1CC2`, the Potency result in test [2], in test [3], in test [4], in test [5] and in test [10] was “inactive” throughout. In addition, the result in test [9] and in [6] was inactive.

With `CC(=O)NCCCCCC(=O)O`, the Potency result in test [2], in test [3], in test [4], in test [5] and in test [10] was “inactive” each time. The outcome in test [9] and in test [6] was inactive.

With `C=C(C)C(=O)OCC(C)(C)COC(=O)C(=C)C`, the Potency entry in test [2], in test [3], in [4], in [5], in test [10] and in test [7] was “inactive” in each case. The compound was classed as inactive in test [9], in [6] and in test [8].

In the case of `CC(=O)N[C@@H](CCC(=O)O)C(=O)O`, the Potency entry in test [2], in [3], in [4], in [5], in test [10] and in test [7] was “inactive” throughout. The result in test [9], in test [6] and in test [8] was inactive.
